# Measurements published in PubChem BioAssay (NCATS).
# Inconclusive results are not listed. Where a call stands in place of a potency, no number is given. Unmarked numbers belong to inactive results. Calls of active or inactive are those of the source. Calls follow the shape of the dose curve; as a rule, active = well fitted curve in the direction sought with a large enough effect; inconclusive = small, poorly fitted or top-dose-only effect, or another doubt; inactive = no such curve, though single readings can be large; an effect the other way counts as inactive or inconclusive.
# Legend:
# [1] = target: Cellular tumor antigen p53 (Homo sapiens) (UniProt P04637); assay: Primary qHTS for small molecule compounds that upregulate eGFP-tagged delta133p53alpha (in N-terminal) cells. (AID 2060322); settings: NCI-H358 eGFP-delta133p53alpha fluorescence, 24 h; activation: stronger effect = higher value; also: nearly all actives have a fitted effect of over 75% in size; also: potency is read from the fitted curve at half-maximal effect;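 as to activation: cells pre-induced with doxycycline then dosed without doxycycline; series mostly up to about 56 µM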
# In short: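 NCI-H358 cells pre-induced 24 h with 10 ng/ml doxycycline for eGFP-delta133p53alpha, plated dox-free and exposed 24 h at 37C to titrated compounds. Fixed, Hoechst-stained; gated GFP peak intensity by laser scanning cytometry, normalized to DMSO (0%) and 57.5 uM 5-azacytidine (100%).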
# [2] = target: Aldehyde dehydrogenase, mitochondrial (Homo sapiens) (UniProt P05091); assay: qHTS for Inhibitors of the Aldehyde Dehydrogenase Family (ALDH2) Primary screen (AID 2061308); also: nearly all actives have a fitted effect of over 55% in size
# [3] = target: Retinaldehyde dehydrogenase 3 (Homo sapiens) (UniProt P47895); assay: qHTS for Inhibitors of the Aldehyde Dehydrogenase Family (ALDH1A3) Primary screen (AID 2061315)
# Sequence of Cellular tumor antigen p53 (Homo sapiens) (P04637 whole entry, looked up): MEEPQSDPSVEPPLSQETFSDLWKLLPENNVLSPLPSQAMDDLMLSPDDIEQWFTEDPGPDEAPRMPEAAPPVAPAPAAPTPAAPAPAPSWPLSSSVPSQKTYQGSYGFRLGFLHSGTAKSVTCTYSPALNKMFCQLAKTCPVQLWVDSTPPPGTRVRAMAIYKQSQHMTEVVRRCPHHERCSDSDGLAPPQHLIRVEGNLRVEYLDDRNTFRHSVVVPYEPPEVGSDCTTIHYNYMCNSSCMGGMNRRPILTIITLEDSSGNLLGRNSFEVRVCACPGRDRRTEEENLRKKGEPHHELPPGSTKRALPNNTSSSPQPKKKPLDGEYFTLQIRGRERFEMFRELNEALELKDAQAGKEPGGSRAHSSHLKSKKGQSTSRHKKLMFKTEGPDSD
SMILES,activation [1],Potency [2],Potency [3],Potency [1],"activity change, negative = inhibition [2]","activity change, negative = inhibition [3]"
CCCn1cc2c(nc(NC(=O)Nc3ccc(OC)cc3)n3nc(-c4ccco4)nc23)n1,9.07%,inactive,inactive,–,–,–
Cc1nc(C#Cc2ccnc(Cl)c2)c(C)n1-c1ccc(OC(F)(F)F)cc1,-7.16%,inactive,inactive,–,–,–
O=C(O)Cc1cn(C2OCC(O)C(O)C2O[C@@H]2O[C@H](CO)[C@@H](O)[C@H](O)[C@H]2O)c2ccccc12 (some centres undefined),3.82%,inactive,inactive,–,–,–
CC(=O)OC1CC2C(C)(C)C(=O)C=CC2(C)C2CC(=O)C3=C(CCC3C3=CC(O)OC3=O)C12C (centres undefined),-12.2%,inactive,inactive,–,–,–
CC(C)=CCC/C(C)=C/CO[C@@H]1O[C@H](CO)[C@@H](OC(=O)/C=C/c2ccc(O)cc2)[C@H](O[C@@H]2O[C@@H](C)[C@H](O)[C@@H](O)[C@H]2O)[C@H]1O,19.6%,inactive,inactive,–,–,–
COC(=O)Cn1nc(-c2cccc(OC)c2)c2ccccc21,-1.67%,inactive,inactive,–,–,–
C=C(C(=O)O[C@H]1C/C(C)=C/CC/C(CO)=C/[C@H]2OC(=O)C(=C)[C@H]12)C(O)CO (some centres undefined),–,inactive,inactive,18.6 µM (active),–,–
CCN1CCN(Cc2ccc(-c3cc4c(NC(C)c5ccccc5)ncnc4[nH]3)cc2)CC1 (centres undefined),–,inactive,inactive,26.9 µM (active),–,–
CC(=O)O[C@H]1C[C@@H](O)C(C)(C)C2C[C@@H](OC(C)=O)[C@]3(C)C(CC[C@@]4(C)[C@H](c5ccoc5)OC(=O)[C@H]5O[C@]543)[C@]21C (some centres undefined),11.6%,inactive,inactive,–,–,–
C/C=C(\C)C(=O)OC1CC2C(CC=C3CC(OC4CC(OC)C(OC5CC(OC)C(OC6CC(OC)C(OC7CC(OC)C(OC8CC(OC)C(OC9OC(CO)C(O)C(O)C9O)C(C)O8)C(C)O7)C(C)O6)C(C)O5)C(C)O4)CCC32C)C2(O)CCC(C(C)=O)C12C (centres undefined),-13%,–,–,–,14.2% [at 11.2 µM],17.2% [at 11.2 µM]
COc1ccccc1C(=O)Nc1cccc(NC(=O)c2cccc(C)c2)c1,-11.7%,inactive,inactive,–,–,–
CC(C)/C=C1/NC(=O)C(C(C)C)n2c1nc1c(O)cccc1c2=O (centres undefined),-14.5%,inactive,inactive,–,–,–
CC(CCC1(O)OC2CC3C4CCC5CC(O[C@@H]6O[C@H](CO)[C@@H](O)[C@H](O)[C@H]6O[C@@H]6O[C@@H](C)[C@H](O)[C@@H](O)[C@H]6O)C(O)CC5(C)C4CCC3(C)C2C1C)CO[C@@H]1O[C@H](CO)[C@@H](O)[C@H](O)[C@H]1O (some centres undefined),9.82%,inactive,inactive,–,–,–
C#Cc1cnc2[nH]c(=O)n(C(CC)CC)c2n1,-4.77%,inactive,inactive,–,–,–
C=C1C(=O)OC2/C=C(\C)CC/C=C(\C)CC(OC(C)=O)C12 (centres undefined),–,inactive,inactive,26.9 µM (active),–,–
CC1(C)CC[C@]2(C(=O)O[C@@H]3O[C@H](CO)[C@@H](O)[C@H](O)[C@H]3O)[C@H](O)C[C@]3(C)C(=CCC4[C@@]5(C)CC[C@H](O[C@@H]6OC[C@@H](O)[C@H](O)[C@H]6O)[C@@](C)(C(=O)O)C5CC[C@]43C)[C@@H]2C1 (some centres undefined),-16.8%,inactive,inactive,–,–,–
CC1CCC2(C)C(CC(O)C(O)C23CO3)C1(C)CCC1=CC(O)OC1=O (centres undefined),-2.29%,inactive,inactive,–,–,–
C=C1C(=O)O[C@@H]2[C@H]3C(C)=CC(=O)C3=C(C)CC[C@@H]12,–,inactive,inactive,10.7 µM (active),–,–
COC(=O)/C=C/C=C/C(=O)OC1C=C2COC(=O)C2(O)C2(C)CCCC(C)(C)C12 (centres undefined),-4.58%,inactive,inactive,–,–,–
CN1CCN(S(=O)(=O)c2ccc(-c3cnc(N)c(C(=O)Nc4cccnc4)n3)cc2)CC1,-18.8%,inactive,inactive,–,–,–
NC1CCCCN(c2c(F)cc3c(=O)c(C(=O)O)cn(C4CC4)c3c2Cl)C1 (centres undefined),-8.59%,inactive,inactive,–,–,–
COc1cc(/C=C/C(=O)O[C@@H]2O[C@H](CO)[C@@H](O)[C@H](O)[C@H]2O)ccc1O,4.46%,inactive,inactive,–,–,–
COc1cc(O)cc(/C=C/c2ccc(O[C@@H]3O[C@H](CO)[C@@H](O)[C@H](O)[C@H]3O)cc2)c1,-11.6%,inactive,inactive,–,–,–
